Results from PubChem BioAssay AID1159580 (chemical genetic matrix, 2015).
The whole screen tested about 5,500 compounds, of which about 2,000 (36%) were called active. Another 18% or so got no clear call; they are omitted. Cut-off read from the data, not from the text of the source: active = normalized growth mostly below about 0.91 (no sharp cut-off); inconclusive = no clear call, values can overlap the other calls; inactive = mostly above about 0.92. This is one part of the list.

Test: chemical genetic growth profiling, strain panel (AID 1159580);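 note: tested at 20 µM; growth read once vehicle control cultures reached saturation at 30 °C; 1 = growth at the plate median or of vehicle wells; lower values mean less growth of the strain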
Details: growth OD

Measured: normalized growth

CC1CCc2cc(F)cc3c(=O)c(C(=O)O)cn1c23 (configuration not stated)
inactive: S. cerevisiae deletion strains, locus YJR075W, strain HOC1, active compounds read low 0.967 | S. cerevisiae deletion strains, locus YKL009W, strain mrt4, active compounds read low 0.957 | S. cerevisiae deletion strains, locus YKL068W, active compounds read low 0.985 | S. cerevisiae deletion strains, locus YKL085W, strain MDH1 (second series), active compounds read low 0.974 | S. cerevisiae deletion strains, locus YKL085W, strain MDH1, active compounds read low 0.974 | S. cerevisiae deletion strains, locus YKL160W, strain elf1, active compounds read low 0.971 | S. cerevisiae deletion strains, locus YKL190W, strain CNB1, active compounds read low 0.991 | S. cerevisiae deletion strains, locus YKR001C, strain vps1, active compounds read low 0.998 | S. cerevisiae deletion strains, locus YKR026C, strain gcn3, active compounds read low 0.989 | S. cerevisiae deletion strains, locus YKR091W, strain srl3, active compounds read low 0.994 | S. cerevisiae deletion strains, locus YLL001W, strain dnm1, active compounds read low 0.966 | S. cerevisiae deletion strains, locus YLL026W, active compounds read low 0.995 | S. cerevisiae deletion strains, locus YLL041C, strain sdh2, active compounds read low 0.989 | S. cerevisiae deletion strains, locus YLR027C, strain aat2, active compounds read low 0.988 | S. cerevisiae deletion strains, locus YLR039C, strain RIC1, active compounds read low 0.892 | S. cerevisiae deletion strains, locus YLR058C, strain SHM2, active compounds read low 0.983 | S. cerevisiae deletion strains, locus YLR102C, strain apc9, active compounds read low 0.982 | S. cerevisiae deletion strains, locus YLR113W, strain HOG1, active compounds read low 0.955 | S. cerevisiae deletion strains, locus YLR221C, strain rsa3, active compounds read low 0.973 | S. cerevisiae deletion strains, locus YLR258W, strain gsy2, active compounds read low 0.982 | S. cerevisiae deletion strains, locus YLR262C, strain YPT6 (second series), active compounds read low 0.952 | S. cerevisiae deletion strains, locus YLR262C, strain YPT6, active compounds read low 0.867 | S. cerevisiae deletion strains, locus YLR268W, strain sec22, active compounds read low 0.894 | S. cerevisiae deletion strains, locus YLR320W, strain mms22, active compounds read low 0.972 | S. cerevisiae deletion strains, locus YLR330W, strain CHS5, active compounds read low 1.01 | S. cerevisiae deletion strains, locus YLR342W, strain FKS1 (second series), active compounds read low 0.978 | S. cerevisiae deletion strains, locus YLR342W, strain FKS1, active compounds read low 0.978 | S. cerevisiae deletion strains, locus YLR357W, strain rsc2, active compounds read low 0.923 | S. cerevisiae deletion strains, locus YLR370C, strain arc18, active compounds read low 0.991 | S. cerevisiae deletion strains, locus YLR371W, strain rom2, active compounds read low 0.965 | S. cerevisiae deletion strains, locus YLR384C, strain iki3, active compounds read low 0.985 | S. cerevisiae deletion strains, locus YLR418C, strain cdc73, active compounds read low 0.96 | S. cerevisiae deletion strains, locus YML016C, strain PPZ1, active compounds read low 0.986 | S. cerevisiae deletion strains, locus YML032C, strain rad52, active compounds read low 0.95 | S. cerevisiae deletion strains, locus YML120C, strain ndi1, active compounds read low 0.975 | S. cerevisiae deletion strains, locus YML124C, strain tub3, active compounds read low 0.994 | S. cerevisiae deletion strains, locus YMR058W, strain fet3, active compounds read low 0.998 | S. cerevisiae deletion strains, locus YMR078C, strain ctf18, active compounds read low 0.961 | S. cerevisiae deletion strains, locus YMR125W, strain sto1, active compounds read low 0.978 | S. cerevisiae deletion strains, locus YMR129W, active compounds read low 0.992 | S. cerevisiae deletion strains, locus YMR205C, strain PFK2, active compounds read low 0.968 | S. cerevisiae deletion strains, locus YMR223W, strain ubp8, active compounds read low 0.992 | S. cerevisiae deletion strains, locus YMR231W, strain pep5, active compounds read low 0.991 | S. cerevisiae deletion strains, locus YMR263W, strain SAP30, active compounds read low 0.964 | S. cerevisiae deletion strains, locus YMR307W, strain GAS1, active compounds read low 1.02 | S. cerevisiae deletion strains, locus YNL067W, strain RPL9B, active compounds read low 0.962 | S. cerevisiae deletion strains, locus YNL071W, strain lat1, active compounds read low 0.998 | S. cerevisiae deletion strains, locus YNL128W, strain TEP1, active compounds read low 0.976 | S. cerevisiae deletion strains, locus YNL153C, strain GIM3, active compounds read low 0.972 | S. cerevisiae deletion strains, locus YNL183C, strain NPR1, active compounds read low 0.904 | S. cerevisiae deletion strains, locus YNL209W, strain ssb2, active compounds read low 0.996 | S. cerevisiae deletion strains, locus YNL233W, strain BNI4, active compounds read low 0.968 | S. cerevisiae deletion strains, locus YNL248C, strain rpa49, active compounds read low 0.971 | S. cerevisiae deletion strains, locus YNL250W, strain rad50, active compounds read low 0.973 | S. cerevisiae deletion strains, locus YNL271C, strain bni1, active compounds read low 0.962 | S. cerevisiae deletion strains, locus YNL298W, strain CLA4, active compounds read low 0.957 | S. cerevisiae deletion strains, locus YNL307C, strain MCK1, active compounds read low 0.983 | S. cerevisiae deletion strains, locus YNL322C, strain KRE1 (second series), active compounds read low 0.995 | S. cerevisiae deletion strains, locus YNL322C, strain KRE1, active compounds read low 0.986 | S. cerevisiae deletion strains, locus YNR049C, strain mso1, active compounds read low 0.987 | S. cerevisiae deletion strains, locus YNR052C, strain pop2, active compounds read low 0.96 | S. cerevisiae deletion strains, locus YOL006C, strain TOP1, active compounds read low 0.947 | S. cerevisiae deletion strains, locus YOL012C, strain htz1 0.784 | S. cerevisiae deletion strains, locus YOL147C, strain pex11, active compounds read low 0.973 | S. cerevisiae deletion strains, locus YOR001W, strain rrp6, active compounds read low 0.968 | S. cerevisiae deletion strains, locus YOR061W, strain CKA2, active compounds read low 0.984 | S. cerevisiae deletion strains, locus YOR069W, strain VPS5, active compounds read low 0.977 | S. cerevisiae deletion strains, locus YOR070C, strain gyp1, active compounds read low 0.99 | S. cerevisiae deletion strains, locus YOR080W, strain dia2, active compounds read low 0.992 | S. cerevisiae deletion strains, locus YOR083W, strain WHI5, active compounds read low 0.969 | S. cerevisiae deletion strains, locus YOR106W, strain vam3, active compounds read low 0.947 | S. cerevisiae deletion strains, locus YOR136W, strain idh2, active compounds read low 0.98 | S. cerevisiae deletion strains, locus YOR144C, strain elg1, active compounds read low 0.975 | S. cerevisiae deletion strains, locus YOR184W, strain ser1, active compounds read low 0.959 | S. cerevisiae deletion strains, locus YOR231W, strain MKK1, active compounds read low 0.982 | S. cerevisiae deletion strains, locus YOR265W, strain rbl2, active compounds read low 0.982 | S. cerevisiae deletion strains, locus YOR270C, strain vph1, active compounds read low 0.959 | S. cerevisiae deletion strains, locus YOR290C, strain snf2, active compounds read low 0.955 | S. cerevisiae deletion strains, locus YOR316C, strain cot1, active compounds read low 0.97 | S. cerevisiae deletion strains, locus YPL051W, strain arl3, active compounds read low 0.984 | S. cerevisiae deletion strains, locus YPL055C, strain LGE1, active compounds read low 0.985 | S. cerevisiae deletion strains, locus YPL078C, strain atp4, active compounds read low 0.976 | S. cerevisiae deletion strains, locus YPL106C, strain sse1, active compounds read low 0.963 | S. cerevisiae deletion strains, locus YPL240C, strain hsp82, active compounds read low 0.974 | S. cerevisiae deletion strains, locus YPL241C, strain CIN2, active compounds read low 0.997 | S. cerevisiae deletion strains, locus YPL256C, strain CLN2, active compounds read low 0.974 | S. cerevisiae deletion strains, locus YPR119W, strain clb2, active compounds read low 0.973 | S. cerevisiae deletion strains, locus YPR141C, strain kar3, active compounds read low 0.961 | S. cerevisiae deletion strains, locus YPR163C, strain tif3, active compounds read low 0.974 | S. cerevisiae deletion strains, locus YPR167C, strain met16, active compounds read low 0.97 | S. cerevisiae deletion strains, strain wtn01, active compounds read low 0.95 | S. cerevisiae strains, strain wild type, active compounds read low 0.987
